Data as given in PubChem BioAssay AID602393 (Broad Institute, 2012).
About 7,000 (2%) of roughly 350,000 compounds were called active. The sample holds actives, similar compounds and a random draw of the others, so the mix is not that of the screen. Cut-off read from the data, not from the text of the source: active = activation above about 40%; inconclusive = no clear call, values can overlap the other calls; inactive = below that.

assay: Bmi1 luciferase reporter increase in mESCs, primary screen, esBAF inhibitor project, mouse ES cells, Bmi1 luciferase knock-in, single point (AID 602393); conditions: 24 h, at 12.5 µM, active compounds read high, 100% = twice the neutral-well signal;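 note: 0% = median of the plate's neutral control wells and 100% = double that signal; a rise in the Bmi1 reporter signal indicates esBAF inhibition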

Reporter increase, inactive:
COc1cccc(S(=O)(=O)Nc2ccc3c(c2)[C@@H]2C[C@@H](CC(=O)NC4CCCCC4)O[C@H](CO)[C@@H]2O3)c1 9.31%
CC(=O)N[C@@H]1C=C[C@H](CC(=O)NCC2CCCCC2)O[C@H]1CO 4.99%
N#C[C@H]1[C@@H](c2ccc(C3=CCCCC3)cc2)[C@@H](CO)N1C(=O)Cc1ccncc1 2.63%
COc1ccc(NC(=O)N(C)C[C@@H]2OCCCC[C@H](C)Oc3ccc(NS(=O)(=O)c4cn(C)cn4)cc3C(=O)N([C@@H](C)CO)C[C@@H]2C)cc1 1.74%
COC(=O)c1ccc(OC(=O)c2cnccn2)cc1 2.58%
CC(C)(C)n1nc2c(c1NC(=O)c1cc3ccccc3o1)CSC2 -2.69%
Cc1cccc(CSc2nnc(C)c(=O)n2N)c1 -7.26%
O=C(Oc1ccc([N+](=O)[O-])cc1)c1ccc2ccccc2n1 0.987%
C=CCN1C(=O)C(Cc2cccc(Cl)c2)S/C1=N/N=C/c1ccco1 (centres undefined) -2.3%
COc1ccc(S(=O)(=O)N(C)C[C@@H]2Oc3ncc(C#Cc4ccc(F)cc4)cc3C(=O)N([C@H](C)CO)C[C@@H]2C)cc1 3.53%
Cc1ccccc1S(=O)(=O)NCC[C@@H]1CC[C@H](NC(=O)C2CC2)[C@@H](CO)O1 -5.25%
Cc1cccc(C)c1OCCN1CCOCC1 -3.46%
CCn1c(SCC(=O)N(C)C2CCS(=O)(=O)C2)nnc1-c1cccs1 (centres undefined) -1.83%
CN(C)CC(=O)Nc1ccc2c(c1)[C@@H]1C[C@H](CC(=O)NCC3CC3)O[C@@H](CO)[C@@H]1O2 5.49%
Cc1ccc(S(=O)(=O)Nc2ccc3c(c2)C(=O)N([C@H](C)CO)C[C@@H](C)[C@H](CN(C)S(=O)(=O)c2cccs2)OCCCC[C@@H](C)O3)cc1 5.34%
C[C@@H](NC(=O)C[C@@H]1CC[C@@H]2[C@H](COC[C@@H](O)CN2C(=O)Nc2cccc(F)c2)O1)c1ccccc1 11.2%
O=C(CN1CCOCC1)NCC[C@@H]1CC[C@@H](NC(=O)Nc2ccccc2)[C@H](CO)O1 -0.967%
O=C(Nc1ccccc1N1CCOCC1)c1csc2c1CCCC2 2.6%
O=C(NCc1ccccc1)c1cccc(NC(=O)C2CCCCC2)c1 -4.78%
O=C(NCC[C@@H]1CC[C@@H](NC(=O)C2CCCC2)[C@H](CO)O1)c1cnccn1 -3.83%
CNC(=O)c1sc(NCc2ccccc2OC)nc1C 10%
C/C=C/c1cnc2c(c1)C(=O)N([C@H](C)CO)C[C@@H](C)[C@H](CN(C)Cc1cccc(C(=O)O)c1)O2 -4.01%
CNC[C@H]1Oc2ccc(NC(=O)Nc3ccc4c(c3)OCO4)cc2CC(=O)N([C@H](C)CO)C[C@H]1C 0.772%
CCOC(=O)C1(Cc2cccc(OC)c2)CCN(C(C)CC(C)(C)O)CC1 (centres undefined) -4.88%
COc1ccc(C(=O)NC2=NCCS2)c(OC)c1 -5.27%
CCOC(=O)c1ccc(NC(=O)CNC(=O)c2ccco2)cc1 -2.33%
Cc1ccc(S(=O)(=O)Nc2ccc3c(c2)C(=O)N([C@@H](C)CO)C[C@H](C)[C@@H](CN(C)C(=O)Cc2ccccc2)OCCCC[C@H](C)O3)cc1 0.836%
O=C(Nc1nnc(-c2ccc(Cl)cc2)o1)c1ccccc1Br 17.7%
COCCNC(=O)C[C@H]1CC[C@H](NS(=O)(=O)c2ccc(C)cc2)[C@@H](CO)O1 -2.1%
Cc1ccc(-c2nnc(SC(C)C#N)n2N)cc1 (centres undefined) 0.696%

Reporter increase, active:
COc1ccc(OCc2ccc(-c3nc4ccccc4c(=O)n3N)o2)cc1 54.8%
Cc1c(C(=O)NCC2CCCO2)sc2nc(-c3ccccc3)cn12 (centres undefined) 63.8%
COc1ccc(C(=O)Nc2ccc3c(c2)OCO3)cc1OC 53.2%
CCOC(=O)c1ccc(-c2ccc(C(=O)Nc3cccnc3)o2)cc1 58.2%
CCCC(=O)N1c2ccc(-c3csc(N)n3)cc2CC1C (centres undefined) 41.3%
CCn1nccc1C(=O)Nc1ccc(Cl)c(Cl)c1 61.9%
CCOc1ccc2c(c1)C(c1ccc(C)cc1)=NNC(c1ccc(C)cc1)=N2 67.3%
O=C(CCSc1ccccc1)N1CCN(c2ccccc2F)CC1 65.1%
Cc1ccc(-c2noc(C3CCCN(C(=O)c4cccc(Cl)c4)C3)n2)o1 (centres undefined) 46.6%
